# In PubChem BioAssay (Tox21):
# Several values for one entry are separate records, joined by “and”; a condition that tells them apart may be missing. Identical values can stand only once. Records with an inconclusive call do not appear. Entries that show only a call come without a potency. Activity calls are given as the source filed them. Calls follow the shape of the dose curve; as a rule, active = well fitted activation curve with a large enough effect in the repeat runs; inconclusive = weak or mixed curves, or effect the other way; inactive = no such curve, though single readings can be large or run the other way.
# Assay: qHTS assay to identify small molecule agonists of the estrogen related receptor signaling pathway with the pleiotropic PPARgamma coactivator (PGC) from Tox21 10K library (AID 1224842); also: nearly all actives have a fitted effect of over 15% in size
# Conditions: PGC/ERR reporter cell line, luciferase ONE-Glo, 18 h; series mostly up to 92.4 µM
# Excerpt: National Center for Advancing Translational Sciences [NCATS] NIH Chemical Genomics Center [NCGC] U.S. Environmental Protection Agency [EPA] National Institutes of Environmental Health Sciences [NIEHS] National Toxicology Program [NTP] Assay overview: Estrogen related receptors (ERRs), the first orphan nuclear receptors discovered, play an important role in the control of cellular energy metabolism. ERRs are required for high-energy production in response to the environmental challenges. The pleiotropic PPARgamma coactivator (PGC) is a major partner of ERR and a key regulator in energy homeostasis. Together they have been implicated in the etiology of metabolic disorders such as Type 2 diabetes and metabolic syndrome. ERR-alpha was also identified as an adverse marker for breast cancer progression; ERR-alpha-positive tumors have a poor prognosis. To screen and to identify environmental compounds that perturb the PGC/ERR signaling pathways could provide valuable information for potential therapeutic or preventive measures in the treatment of metabolic disease. For identifying PGC/ERR agonists, PGC/ERR cell line (provided by NTP) has been used to screen Tox21 10K library.
# Assay Protocol Summary: The PGC/ERR cells were dispensed at 2,000 cells/5 ul/well in 1536-well white plates using a Multidrop dispenser. After the assay plates were incubated at a 37 C/5% CO2 incubator for 6 hours, 23 nL of compounds dissolved in DMSO, positive and negative controls or DMSO only was transferred to the assay plate by a pin tool. The plates were incubated at 37 C for 18 hours. 4 ul/well of One-Glo reagent was added into the assay plates using a Flying Reagent Dispenser. After 30-minute incubation at room temperature, the luminescence intensity in the plates was measured using a ViewLux plate reader.
# Potency is read from the fitted curve at half-maximal effect.
row,Structure (SMILES),Potency
1,Nc1ccc(S(=O)(=O)Nc2nccs2)cc1,inactive
2,O=C(O)CCC(=O)O,inactive
3,NC(=O)c1cnccn1,inactive
4,Cc1ccccc1C(OCCN(C)C)c1ccccc1 (stereo not drawn),inactive
5,Cc1cn([C@H]2C[C@H](N=[N+]=[N-])[C@@H](CO)O2)c(=O)[nH]c1=O,inactive
6,NNC(=O)c1ccncc1,inactive
7,CCCCC1C(=O)N(c2ccccc2)N(c2ccccc2)C1=O,inactive
8,CC(=O)OCC(COC(C)=O)OC(C)=O,inactive
9,NS(=O)(=O)c1cc(C(=O)O)c(NCc2ccco2)cc1Cl,inactive
10,CC1(C)[C@@H]2CC[C@@]1(C)C(=O)C2,inactive
11,O=c1cc[nH]c(=S)[nH]1,inactive
12,Oc1ccc(/C=C/c2cc(O)cc(O)c2)cc1,5.5 µM (active) and 4.86 µM (active) and 10.6 µM (active)
13,COc1ccc2[nH]cc(CCNC(C)=O)c2c1,inactive
14,Cc1cc(=O)n(-c2ccccc2)n1C,inactive
15,CCCN(CCC)S(=O)(=O)c1ccc(C(=O)O)cc1,inactive
16,O=C(C1CCCCC1)N1CC(=O)N2CCc3ccccc3C2C1 (stereo not drawn),inactive
17,Nc1ccc(O)c(C(=O)O)c1,inactive
18,CCCCOC(=O)CC(CC(=O)OCCCC)(OC(C)=O)C(=O)OCCCC,inactive
19,CC(O)CO (stereo not drawn),inactive
20,Cc1ccc(S(=O)(=O)NC(=O)NN2CCCCCC2)cc1,inactive
21,c1ccc2[nH]ccc2c1,inactive
22,O=C1CN(/N=C/c2ccc([N+](=O)[O-])o2)C(=O)N1,inactive
23,CCCCC(CC)COC(=O)/C=C/c1ccc(OC)cc1 (stereo not drawn),inactive
